Most compounds without a hit are left out; they make up all but 3% or so of the library.
Statin myotox sup – suppression of simvastatin myotoxicity. C2C12 myotubes + simvastatin, ATP luminescence, 48 h; scaled: DMSO 0, geranylgeraniol control 100. rescue of ATP level, % at 7.49 µM. 330,000 compounds, 0.78% hits;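 active = mean ATP rescue above about 67%, or every replicate alone reaching that limit, limit read from the data, passing the limit was not always enough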;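 also: myotubes were challenged with 10 µM simvastatin during compound exposure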
esBAF inh – inhibitors of esBAF chromatin remodeling in mouse ES cells; 350,000 compounds, 2% hits; reporter increase, % at 12.5 µM; Bmi1-luciferase knock-in reporter, 24 h; 100% = twice the neutral-well signal; in the data active = activation above about 40%;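 also: 0% = median of the plate's neutral control wells and 100% = double that signal; a rise in the Bmi1 reporter signal indicates esBAF inhibition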
Wnt bcat act – Wnt/beta-catenin pathway activation; Wnt/beta-catenin reporter cell assay, activator, plate reader; activation, % at 9.35 µM; 300,000 compounds, 1.2% hits; in the data active = activation above about 30%, passing the limit was not always enough;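 also: 0% = neutral control wells and 100% = positive control wells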
MITF act – activators of MITF-driven TRPM1 promoter activity in SK-MEL-5 cells | AID 588334 | 300,000 compounds, 0.75% hits | SK-MEL-5 TRPM1-promoter luciferase, 24 h; % of positive control, neutral wells = 0 | activation, % at 12.5 µM;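 active = mean activation of at least 80% with every replicate also reaching 80%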;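 also: 0% = neutral control wells and 100% = parthenolide positive control wells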
Numbers without * were called inactive; ? = inconclusive; . = not tested or not shown.

SMILES	Statin myotox sup	esBAF inh	Wnt bcat act	MITF act
Cc1ccc(N=Cc2nc(-c3ccco3)oc2O)cc1	13	48*	37*	104*
COc1ccc(/C=C/C(=O)C2C(=O)C=C(C)OC2=O)cc1O (centres undefined)	5	51*	35*	-9
Cc1c(NC(=O)/C(C#N)=C/c2ccccc2)c(=O)n(-c2ccccc2)n1C	.	.	2	-8
Cc1csc(NC(=O)CSc2nnc(CCNC(=O)c3cccs3)n2C)n1	98*	2	-1	3
O=C(NCc1ccco1)C(c1ccccc1)N(C(=O)Cc1cccs1)c1ccccc1F (centres undefined)	98*	7	-3	-7
CCCN(Cc1ccc(C)cc1)C(=O)c1ccc(CNS(=O)(=O)c2ccc(C(C)=O)cc2)cc1	8	62*	2	?
O=S(=O)(NCC1CCN(S(=O)(=O)c2ccccc2)CC1)c1ccccc1	137*	-3	-3	0
C[C@H](CO)N1C[C@H](C)[C@H](CN(C)C(=O)NC2CCCCC2)Oc2ccc(NC(=O)NC3CCCCC3)cc2CC1=O	5	-1	.	.
COc1ccc(C(=O)Nc2ccccc2N2CCOCC2)cc1Br	117*	2	.	-2
Brc1ccccc1OCCCOc1cccc2cccnc12	0	77*	17	.
O=C(c1ccc(Br)cc1)c1coc2ccc(O)cc12	.	.	40*	?
FC(F)(F)c1ccccc1Cc1c(-c2ccc(Cl)cc2)nc2ccc(Cl)cn12	-6	64*	11	.
COc1ccc(/C=C/C(=O)c2ccccc2)cc1Cn1nnc2ccccc21	.	.	43*	-6
CO[C@@H]1CN(C)C(=O)c2ccc(NS(=O)(=O)c3cccc(C)c3)cc2OC[C@H](C)NC[C@H]1C	4	4	.	.
COc1ccc(CN(C)C[C@H]2OCCCC[C@H](C)Oc3ccc(NC(=O)CCCN(C)C)cc3C(=O)N([C@H](C)CO)C[C@H]2C)cc1	-52	3	.	.
CCOc1ccc(CCNC(=O)c2ccc3ccccc3n2)cc1OCC	-20	57*	7	-2
C[C@H](CO)N1C[C@H](C)[C@@H](CN(C)Cc2ccc(Cl)c(Cl)c2)Oc2ccc(NC(=O)Cc3cn(C)c4ccccc34)cc2CC1=O	127*	2	.	.
Cc1ccc(-c2nn(-c3ccccc3)cc2CO)cc1	-4	90*	14	69
COc1ccc(CCNC(=O)COC(=O)/C=C/c2ccc(OC)c(OC)c2)cc1	.	.	-6	-6
c1ccc(-c2nc(-c3cccs3)[nH]c2-c2ccccc2)cc1	.	.	-1	-8
O=C(C=Cc1ccccc1)Nc1ccccc1	-20	4	14	34
C[C@@H]1CCCCO[C@H](CN(C)Cc2ccc(C(=O)O)cc2)[C@@H](C)CN([C@H](C)CO)C(=O)c2cc(NS(=O)(=O)c3ccc(Cl)cc3)ccc2O1	.	-4	.	.
C[C@H](CO)N1C[C@H](C)[C@@H](CN(C)C)Oc2ccc(NS(=O)(=O)c3ccc(Cl)cc3)cc2CC1=O	3	-4	.	.
CCC(=O)Nc1ccc2c(c1)Cc1cc([N+](=O)[O-])ccc1-2	-10	81*	48*	93*
Clc1ccc(N=C2SCC3CCCCN23)cc1 (centres undefined)	-6	53*	16	97*
SMILES	Statin myotox sup	esBAF inh	Wnt bcat act	MITF act
CCC(C)c1ccc(OCC(=O)Nc2cccc(C(=O)Nc3ccc(C(=O)O)cc3)c2)cc1 (centres undefined)	0	47*	20	42
COc1ccc(C(=O)Nc2ccc(C(F)(F)F)n(C)c2=O)cc1	.	.	63*	28
Cc1ccccc1-c1nc2cc(NC(=O)C3CC3)ccc2o1	-32	63*	18	66
CSc1nc(N)nc(SCC(=O)c2ccc(C)cc2)c1C#N	-14	61*	.	54
COc1ccc(/C=C/C(=O)NC(=S)Nc2ccccn2)cc1	7	48*	12	55
NC(=O)COC(=O)CCCc1c[nH]c2ccccc12	-3	-5	.	-9
COc1ccc(/C=C2/C(=O)N(c3ccccc3)N=C2C)cc1OC	-4	-10	0	.
O=C(C[C@H]1CC[C@@H]2[C@H](COC[C@@H](O)CN2C(=O)c2cnccn2)O1)NCc1ccc(F)cc1	-8	-3	.	.
COC(=O)C1CCCCN1C(=O)c1ccc2oc(Cc3ccccc3)nc2c1 (centres undefined)	-4	?	23	108*

Screens from PubChem BioAssay.
